Among all 310,000 compounds or so, about 14,000 (4.5%) showed an effect of 50% or more. The effect is printed as a negative number. The full list was thinned out, with strong results kept by preference.
These compounds were tested against human ether-à-go-go-related gene (hERG) potassium channel (human, UniProt Q12809) (assay: primary screen, population patch clamp on CHO cells stably expressing hERG; higher = less effect of the substance).
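Note: peak tail current of the secondary pulse compared with the same well before compound.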

Sequence of human ether-à-go-go-related gene (hERG) potassium channel (Q12809 whole entry, looked up): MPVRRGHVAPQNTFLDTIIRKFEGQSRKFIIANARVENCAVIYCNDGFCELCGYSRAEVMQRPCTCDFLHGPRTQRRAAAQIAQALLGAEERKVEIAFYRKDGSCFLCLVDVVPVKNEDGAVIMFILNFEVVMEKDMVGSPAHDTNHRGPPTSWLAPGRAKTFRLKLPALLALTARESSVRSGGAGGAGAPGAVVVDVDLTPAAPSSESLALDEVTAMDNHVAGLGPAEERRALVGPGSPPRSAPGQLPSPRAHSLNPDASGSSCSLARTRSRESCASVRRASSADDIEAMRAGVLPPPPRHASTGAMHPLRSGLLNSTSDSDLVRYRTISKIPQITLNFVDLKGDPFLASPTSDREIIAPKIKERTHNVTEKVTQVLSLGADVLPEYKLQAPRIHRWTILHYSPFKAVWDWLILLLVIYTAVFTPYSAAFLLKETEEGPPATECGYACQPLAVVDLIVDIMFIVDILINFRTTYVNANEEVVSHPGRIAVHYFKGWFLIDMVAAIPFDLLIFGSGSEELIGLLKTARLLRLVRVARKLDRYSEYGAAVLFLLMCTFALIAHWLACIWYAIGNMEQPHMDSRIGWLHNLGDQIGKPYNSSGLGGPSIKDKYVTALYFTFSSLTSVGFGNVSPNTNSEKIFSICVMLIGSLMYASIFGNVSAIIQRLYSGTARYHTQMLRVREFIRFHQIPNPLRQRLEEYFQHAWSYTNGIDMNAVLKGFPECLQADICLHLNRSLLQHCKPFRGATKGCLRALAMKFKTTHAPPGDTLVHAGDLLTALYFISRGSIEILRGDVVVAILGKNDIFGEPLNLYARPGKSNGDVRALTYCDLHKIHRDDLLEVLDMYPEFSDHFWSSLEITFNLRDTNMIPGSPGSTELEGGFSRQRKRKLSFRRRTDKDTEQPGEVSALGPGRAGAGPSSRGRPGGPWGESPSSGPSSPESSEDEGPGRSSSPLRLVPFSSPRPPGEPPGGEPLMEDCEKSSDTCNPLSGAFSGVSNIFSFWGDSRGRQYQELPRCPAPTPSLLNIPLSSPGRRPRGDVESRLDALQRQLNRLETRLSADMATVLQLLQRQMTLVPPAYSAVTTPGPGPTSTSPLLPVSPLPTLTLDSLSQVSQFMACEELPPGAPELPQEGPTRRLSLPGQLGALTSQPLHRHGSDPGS

| SMILES | hERG current change (%, negative = inhibition) at 10uM [%] |
| --- | --- |
| COc1nnc(-c2ccc(N3CCOCC3)c(NC(=O)c3ccco3)c2)c2ccccc12 | -70 |
| CSc1ccccc1NC(=O)CN1CCCCC1C (stereo not shown) | 0.324 |
| Cl.O=C(CCCN1CCOC(c2ccccc2)C1)c1ccc(F)cc1 (stereo not shown) | -60.7 |
| COc1ccc2cc(C)c(SCC(=O)Nc3cc(C)on3)nc2c1 | 6.5 |
| O=C(CSc1nnc(-c2ccccn2)n1-c1ccccc1)Nc1ccc2c(c1)OCO2 | 1.81 |
| Cc1cccc(NC(=O)c2ccc(Cl)c(S(=O)(=O)N3CCCCC3)c2)n1 | -71.3 |
| CN(/N=C/c1ccco1)C1=NS(=O)(=O)c2ccccc21 | 4.85 |
| O=C(O)c1cccc2c1C(=O)c1cc(Br)ccc1S2(=O)=O | 20.2 |
| CCOc1ccc2oc(C(=O)NCC3CCCO3)c(C)c2c1 (stereo not shown) | 11 |
| COC(=O)c1ccc2c(=O)n(CCN3CCOCC3)c(SCC(=O)Nc3ccc(C)cc3)nc2c1 | -69.5 |
| CN(C)/C=C/C(=O)c1cnc2sccn2c1=O | 5.24 |
| O=C1CCN(Cc2ccc(Br)cc2)CCN1[C@H](CO)Cc1ccccc1 | -10.4 |
| O=C(COc1cccnc1[N+](=O)[O-])Nc1ccc2c(c1)OCO2 | 6.1 |
| Cc1ccc(C(=O)/C=C/NCc2ccc(F)cc2)cc1 | -9.71 |
| NC(=S)N=Nc1c(O)n(CCCl)c2ccc(Cl)cc12 | 9.1 |
| COC(=O)c1cc(S(=O)(=O)NCC2CCN(Cc3cccc(F)c3)CC2)c[nH]1 | -16.7 |
| COc1ccc(C(=O)N/C(=C/c2cccs2)C(=O)NCCCn2ccnc2)cc1OC | -7.14 |
| COc1ccc(F)c(CN2CCC(CO)(Cc3cccc(C(F)(F)F)c3)CC2)c1 | -58.4 |
| Cc1ccccc1C(=O)N1CCC(C(=O)OCc2nc(N)nc(Nc3ccccc3)n2)CC1 | -33.6 |
| CC1CCCCN1CCNC(=O)C1CC(=O)N(c2ccc(F)c(Cl)c2)C1 (stereo not shown) | -56.9 |
| COC(=O)c1ccc(NS(=O)(=O)c2ccc(-c3cc(C)no3)s2)cc1 | 10.5 |
| CC(=O)n1cc([C@@H]2C=C(C(=O)N3CCN(C)CC3)O[C@H](OCc3ccc(CO)cc3)C2)c2ccccc21 | -41.7 |
| CN(C)S(=O)(=O)c1ccc(Cl)c(C(=O)NC2CCCCCCC2)c1 | 7.33 |

| SMILES | hERG current change (%, negative = inhibition) at 10uM [%] |
| --- | --- |
| COc1ccc(/C=N/NC(=O)CCN2CCCCC2c2cccnc2)cc1Cn1cc([N+](=O)[O-])cn1 (stereo not shown) | -30.7 |
| NC(=O)CCCn1c(C(=O)c2cc(Cl)c(N)c(Cl)c2)c2ccc([N+](=O)[O-])cc2[n+]1[O-] | -30.9 |
| CCn1c(CN2CCN(c3ccc(Cl)cc3)CC2)nc2ccccc21 | -55.3 |
| Cc1ccc(NCc2nnc(SCC(N)=O)n2CC2CCCO2)c(C)c1 (stereo not shown) | 8.71 |
| COc1cc(NC(=O)CS(=O)(=O)c2ccccc2)cc(OC)c1OC | 11.3 |
| CC(=O)c1c(C)n(Cc2ccccc2)c2ccc(O)cc12 | 12.8 |
| COc1cc(CNc2nc(C)c([N+](=O)[O-])c(C)c2C#N)cc(OC)c1 | 10.8 |
| CCOc1nc(C)ccc1-c1noc(-c2ccccc2OC)n1 | 12.7 |
| CC(O)c1nc2cc([N+](=O)[O-])ccc2n1Cc1ccccc1 (stereo not shown) | 1.79 |
| O=C(c1ccco1)N1CCN(Cc2cc(=O)c(OCc3c(F)cccc3Cl)co2)CC1 | -58 |
| CCCCn1c(N)c(N(CCC(C)C)C(=O)C(C)N2C(=O)c3ccccc3C2=O)c(=O)[nH]c1=O (stereo not shown) | 8.31 |
| CN(C)[C@@H]1C(=O)C(C(N)=O)=C(O)[C@@]2(O)C(=O)C3=C(O)c4c(O)cccc4[C@@](C)(O)C3[C@H](O)C12.Cl (stereo partly shown) | -1.22 |
| Cc1c(C)c2ccc(OC(C)C(=O)N3CC[C@@]4(O)CCCC[C@H]4C3)cc2oc1=O (stereo partly shown) | -11.2 |
| CCOCCCNC(=O)c1cc2c(=O)n3cccc(C)c3nc2n1C | 12.4 |
| COc1ccc(C2(C(=O)NCCCN3CCOCC3)CCOCC2)cc1.Cl | 10.6 |
| COc1ccccc1CNc1cc(CSc2ccc(Cl)cc2)nc(C)n1 | -0.554 |
| COc1cc(CNCCO)ccc1OCCc1ccccc1 | 6.61 |
| COc1cccc(CNC(=O)COc2cccc(-n3cnnn3)c2)c1 | -18.9 |
| O=C(Nc1ccncc1)C1CCN(S(=O)(=O)c2ccccc2)CC1 | 3.04 |
| Cc1cccc(CN2CCC(CNC(=O)CSc3cc(=O)n(C)c4cc(Cl)ccc34)CC2)c1 | -69.7 |
| CCOC(=O)c1c(-c2ccccc2)oc2ccc(O)c(CN3CCCC3)c12 | -64.3 |
| COCCn1c(SCC(=O)Nc2ccc(F)cc2F)nc2c([nH]c3ccccc32)c1=O | 8.08 |
| COc1cccc(OCC(O)CN2CCN(c3ccccc3)CC2)c1 (stereo not shown) | -45.2 |

| SMILES | hERG current change (%, negative = inhibition) at 10uM [%] |
| --- | --- |
| CC(C)=CCOc1c2occc2cc2ccc(=O)oc12 | -17.9 |
| Clc1ccc(CN2CCC(Cc3ccccc3)CC2)cc1 | -40.9 |
| O=C(C[n+]1ccccc1)N/N=C/c1ccc(C(=O)O)cc1.[Cl-] | 0.121 |
| CC1CCN(C(=O)CCc2nnc(-c3ccccc3)o2)CC1 | -5.83 |
| COc1ccc(Cl)cc1NC(=O)CN(C)C(=O)c1ccc2n[nH]nc2c1 | -13.8 |
| O=C(CCSc1nc(-c2ccco2)cc(C(F)(F)F)n1)NCC1CCCO1 (stereo not shown) | -8.69 |
| COc1cc(/C=N/NC(=O)Cc2ccccc2)cc([N+](=O)[O-])c1O | 10 |
| CCOC(=O)CSc1nnc(-c2ccccc2NC(=O)c2ccccc2)o1 | 12.2 |
| O=C(C1CC1)N1CCc2cc(Br)cc(S(=O)(=O)N3CCN(c4ccccn4)CC3)c21 | -17.5 |
| CN(C)CC(O)COc1ccc(-c2ccc(C#N)cc2)cc1 (stereo not shown) | -57.5 |
| CCCN(CCO)Cc1cccc(Br)c1 | -0.752 |
| CCOc1cccc2sc(N(CCN(C)C)C(=O)c3ccc(Br)s3)nc12.Cl | -30.3 |
| Cc1cccn2c(=O)c3cc(C(=O)NCC4CCCO4)c(=N)n(C4CCCC4)c3nc12 (stereo not shown) | -74.8 |
| Cl.c1ccc(-c2ccc(OCCN3CCOCC3)cc2)cc1 | 3.74 |
| CC(=O)Nc1ccc(NC(=O)C2CCCN(S(=O)(=O)c3ccc(-n4cnnn4)cc3)C2)cc1 (stereo not shown) | 0.72 |
| COc1ccc(NC(=O)c2cc3ccccc3o/c2=N\NS(=O)(=O)c2ccc(C)cc2)cc1 | -13.6 |
| COc1ccc(Cl)cc1NC(=O)CN(C)C(=O)CCC(=O)c1cc(C)sc1C | -29.5 |
| COc1cccc(N2CCN(C(=O)c3ccc(CS(=O)Cc4ccccc4Cl)o3)CC2)c1 (stereo not shown) | -70.7 |
| COCC(=O)N1CCC(Oc2ccc(C(=O)NC(C)c3csc(C)n3)cc2)CC1 (stereo not shown) | 10.4 |
| COc1ccc(NC(=O)c2cccc(OC(F)F)c2)cc1Cl | -22.2 |
| COC(=O)CN(c1cccc(C)c1)S(=O)(=O)c1ccccc1 | -14 |
| CN1CCN(c2ccccc2NC(=O)Cc2cn(C)c3ccccc23)CC1 | -59.5 |
| O=C(NCCc1ccncc1)Nc1cccc(Cl)c1 | -3.75 |

| SMILES | hERG current change (%, negative = inhibition) at 10uM [%] |
| --- | --- |
| O=C(c1cccc(Br)c1)N1CCN(C2=NS(=O)(=O)c3ccccc32)CC1 | -65.8 |
| COc1ccc(/C=N\NC(=O)c2ccccc2)cc1COc1ccccc1 | 20.6 |
| CCCN(CCC)S(=O)(=O)c1ccc(N2CCCC2=O)c([N+](=O)[O-])c1 | -19.3 |
| CN1CCC(=O)N([C@H](CC#N)c2ccccc2)CC1 | 16.2 |
| CCOC(=O)COn1c(=O)c(-c2ccc(OC)c(OC)c2)[n+]([O-])c2ccccc21 | -11.9 |
| O=C(CSCc1ccc([N+](=O)[O-])cc1)NCCSCc1ccccc1 | -70.1 |
| CC1CCCCN1C(=O)CN1CCC(c2nc3ccc(Cl)cc3[nH]2)CC1 (stereo not shown) | -60.2 |
| COc1ccc(C(=O)COC(=O)/C=C/c2ccc(S(=O)(=O)Nc3cccc(S(N)(=O)=O)c3)cc2)cc1 | 4.88 |
| O=C(O)c1ccn(CSc2cc(Cl)ccc2Cl)n1 | 5.46 |
| Cc1ccc(C(=O)NC(C)CCc2ccccc2)cc1[N+](=O)[O-] (stereo not shown) | -13.9 |
| CCc1ccc(N(CC(=O)NCc2cccnc2)S(=O)(=O)c2ccccc2)cc1 | -27 |
| O=C(Cc1ccccc1)N[C@@H](Cc1ccccc1)C(=O)O | 7.29 |
| CCCC(=O)N(c1ccc(C(=O)O)cc1)c1nc(-c2ccccc2)c(C)s1 | 14.2 |
| COc1ccc(OCC(O)CN2CC(C)OC(C)C2)cc1.Cl (stereo not shown) | 17.5 |
| CCN(CC1CCCO1)C(=O)c1cc(COc2ccc(F)cc2F)on1 (stereo not shown) | -14.8 |
| O=[N+]([O-])c1ccc(N2CCCCC2)cn1 | 8.92 |
| COc1ccccc1CNS(=O)(=O)c1c(C)nc2scc(C)n2c1=O | -8.78 |
| CC(=O)O.Cc1ccc(C2C(C(=O)c3cccs3)=C(O)C(=O)N2c2ccc(S(N)(=O)=O)cc2)cc1 (stereo not shown) | 16.5 |
| CCC1(CC)C(=O)C2=C3C1[C@H](C(=O)OC)C=C(C(=O)OC)C[C@H]3[C@H]1C(=O)NC(=O)[C@H]1[C@H]2C (stereo partly shown) | 3.57 |
| Cc1ccc(Nc2nc(N)nc(CN3CCN(c4ccccc4F)CC3)n2)cc1 | -67.4 |
| O=C(C1CCCCC1)N1CCCC(c2nc3c(nnn3Cc3ccccc3)c(=O)[nH]2)C1 (stereo not shown) | -8.73 |
| CCOC(=O)c1cc(S(=O)(=O)NCCc2ccccc2)cn1C | 2.98 |
